Source: PubChem BioAssay
This is a sample that favours compounds with a hit; in the whole collection about 0.26% have one here.
Epigenetic reg – derepresses silenced GFP reporter in murine cells | AID 1865 | Potency, µM (doses to about 53.9 µM), for inactives: at the highest dose GFP activation, actives largely listed as activators | 280,000 compounds, 0.2% hits | murine LDR cells, GFP reporter derepression, 30 h; active = well fitted activation curve with a large enough effect; inconclusive = small, poorly fitted or top-dose-only effect; also: potency is read from the fitted curve at half-maximal effect; % of control where 0% means no effect; nearly all actives have a fitted effect of over 60% in size
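Murine LDR cells carrying a silenced, genomically integrated CMV-driven GFP reporter were exposed to compound for 30 hours at 37 C. After PBS washes, GFP-positive cells (20–120 um objects) were counted by laser-scanning microplate cytometry.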
Menin MLL FP FL – displaces fluorescein MLL peptide from human menin. Fluorescence polarization, fluorescein-MLL peptide displacement from menin. 290,000 tested, under 10 active. FP activity change, % at 61.4 µM. AID 1766; active = well fitted curve in the direction sought with a large enough effect in the polarisation, not every such curve was filed as active; inconclusive = small, poorly fitted or top-dose-only effect, or effect the other way, or a change in a side signal; inactive = no such curve, though single readings can be large or run the other way; the % refers to the polarisation; also: % of control where 0% means no effect
LMNA splice mod – modulators of lamin A splicing | HeLa LMNA splicing GFP/RFP minigene ratio, 48 h | Potency, µM (top dose mostly 46.1 µM), for inactives: top-dose ratio change, negative = inhibition, hits mostly inhibitors | 200,000 compounds, 0.01% hits | AID 1487; active = well fitted inhibition curve with a large enough effect in the signal ratio, with a control signal flat, not every such curve was filed as active; inconclusive = small, poorly fitted or top-dose-only effect, or effect the other way, or a change in a side signal; the % refers to the signal ratio; also: potency is read from the fitted curve at half-maximal effect; % is scaled to controls: 0 for no effect and ±100 for the full control effect
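S3 HeLa cells stably expressing lamin A-EGFP splicing minigene plus DsRed2, 600 cells/well, 48 h compound exposure at 37C. Laser-scanning cytometry; analysed as GFP (500-530 nm)/RFP (575-640 nm) total intensity ratio; 0.5% DMSO vehicle.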
Menin-MLL TR inh – displaces Texas Red mutant MLL peptide from human menin; Potency, µM (doses to about 61.6 µM), without a hit: at the top dose FP activity change, negative = inhibition, hits mostly inhibitors; AID 1768; O00255; Menin + Texas Red MLL mutant peptide, fluorescence polarization; 270,000 compounds, 0.23% hits; active = well fitted inhibition curve with a large enough effect in the polarisation, with a control signal flat, not every such curve was filed as active; inconclusive = small, poorly fitted or top-dose-only effect, or effect the other way, or a change in a side signal; inactive = no such curve, though single readings can be large or run the other way; the % refers to the polarisation; also: potency is read from the fitted curve at half-maximal effect; % of control where 0% means no effect
Target sequence (O00255 whole entry, looked up): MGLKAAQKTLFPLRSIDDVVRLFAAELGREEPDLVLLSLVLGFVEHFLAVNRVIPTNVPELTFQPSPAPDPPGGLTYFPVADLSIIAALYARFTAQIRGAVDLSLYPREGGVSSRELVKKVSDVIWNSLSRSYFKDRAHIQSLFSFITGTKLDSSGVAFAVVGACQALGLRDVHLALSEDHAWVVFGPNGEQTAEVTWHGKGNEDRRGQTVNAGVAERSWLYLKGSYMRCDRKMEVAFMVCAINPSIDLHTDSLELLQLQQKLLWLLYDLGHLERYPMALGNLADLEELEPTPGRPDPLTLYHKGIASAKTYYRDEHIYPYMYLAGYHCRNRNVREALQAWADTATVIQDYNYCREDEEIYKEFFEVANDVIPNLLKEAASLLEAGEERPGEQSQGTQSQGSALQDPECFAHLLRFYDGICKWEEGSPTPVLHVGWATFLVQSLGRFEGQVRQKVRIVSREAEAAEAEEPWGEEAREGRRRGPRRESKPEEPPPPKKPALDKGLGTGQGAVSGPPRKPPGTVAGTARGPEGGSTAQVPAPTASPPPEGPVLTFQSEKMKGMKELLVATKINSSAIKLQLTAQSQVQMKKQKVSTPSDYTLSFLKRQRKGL
CXXC DNA block – blocks binding of human MLL CXXC domain to DNA. AID 2662. MLL-CXXC / FITC-HOXA9 DNA fluorescence polarization. Potency, µM (doses to about 115 µM), for the others: top-dose activity change, negative = inhibition, most hits filed as inhibitors. 290,000 compounds, 0.037% hits. Q03164; active = well fitted inhibition curve with a large enough effect in the polarisation, with a control signal flat, not every such curve was filed as active; inconclusive = small, poorly fitted or top-dose-only effect, or effect the other way, or a change in a side signal; inactive = no such curve, though single readings can be large or run the other way; the % refers to the polarisation; also: potency is read from the fitted curve at half-maximal effect
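Steps: dispense CXXC domain solution (7 uM) → pin compounds or unlabeled HOX-A9 DNA control → 5 min ambient → add FLSN-HOX-A9 solution (50 nM) → spin → 30 min ambient → fluorescence polarization. Tris pH 7.5/NaCl/DTT/BSA buffer.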
Active calls of the source: *; [ ] = another dose, or the depositor's remark.

Screening Nc1cccc2c(=O)[nH]ccc12 returned Menin MLL FP FL 10 and Menin-MLL TR inh 17%.
For COc1cc(/C=N/NC(=O)C2c3ccccc3Oc3ccccc32)ccc1O the results were Epigenetic reg 7%, Menin MLL FP FL 2, LMNA splice mod -3%, Menin-MLL TR inh 2.8µM* and CXXC DNA block 7%.
For COc1ccc(C(=O)/C=C2\Sc3ccccc3N2C)cc1 the results were Epigenetic reg -3%, Menin MLL FP FL -1, LMNA splice mod 4%[46 µM], Menin-MLL TR inh 30% and CXXC DNA block 6%.
For COc1cccc(/C=N/NC(=O)c2cc(-c3cccn3C)n[nH]2)c1 the results were Epigenetic reg -2%, Menin MLL FP FL 2, LMNA splice mod 8%, Menin-MLL TR inh 35µM* and CXXC DNA block 13%.
`Cc1cc2c(N=O)c(NO)ccc2[nH]1` gave Epigenetic reg 16µM*, Menin MLL FP FL 7, LMNA splice mod inconclusive, Menin-MLL TR inh 39% and CXXC DNA block -6%.
For COc1ccc(N2CCN(C(=O)c3cc4cc(Cl)ccc4[nH]3)CC2)cc1 the results were Menin MLL FP FL -2, Menin-MLL TR inh 32µM* and CXXC DNA block -14%.
Cc1ccc(N(CC(O)Cn2c3ccccc3c3ccccc32)S(=O)(=O)c2ccc(F)cc2)cc1 (stereo not drawn) was read as Epigenetic reg 17%.
O=S(=O)(c1ccc(-n2cnnn2)cc1)N1CCN(c2cccc(Cl)c2)CC1 was read as Epigenetic reg 0%.
For O=C1/C(=C/c2cccnc2)SC(=S)N1C1CCS(=O)(=O)C1 (stereo not drawn) the results were Epigenetic reg 11%, Menin MLL FP FL 2, LMNA splice mod 20µM*, Menin-MLL TR inh 0% and CXXC DNA block -1%.
For COc1ccccc1NC(=O)Cn1nnc(-c2ccccc2NS(=O)(=O)c2ccccc2)n1 the results were Epigenetic reg -1%, Menin MLL FP FL 0, LMNA splice mod inconclusive, Menin-MLL TR inh inconclusive and CXXC DNA block 11%.
Screening COc1cc2cc3c4c(cc(OC)c(OC)c4c2cc1OC)CCN3C returned Epigenetic reg 1%, Menin MLL FP FL 94 and Menin-MLL TR inh inconclusive.
`Cc1cc(NC(=O)CCCN2C(=O)/C(=C/c3cccs3)SC2=S)no1` gave Epigenetic reg -1%, Menin MLL FP FL 4, LMNA splice mod -17%, Menin-MLL TR inh 18µM* and CXXC DNA block -18%.
`COC(=O)c1oc2ccc(Cl)cc2c1NC(C)=O` gave Epigenetic reg -1%, Menin MLL FP FL 0, LMNA splice mod -3%, Menin-MLL TR inh 17% and CXXC DNA block -3%.
For Cc1cccc([C@@H]2[C@@H]3C(=O)N(Cc4ccccc4)C(=O)[C@@H]3[C@]3(Cc4ccc(Cl)cc4)C(=O)N(c4ccc(Br)cc4)C(=O)N23)c1 the results were Menin MLL FP FL 0, Menin-MLL TR inh 20µM* and CXXC DNA block 19%.
Cc1ccc(N=Cc2sc(O)c3ccccc23)cc1 was read as Epigenetic reg 16µM*, Menin MLL FP FL inconclusive, LMNA splice mod 2%, Menin-MLL TR inh inconclusive and CXXC DNA block inconclusive.
Screening N#CC(C#N)=C1C=C2C=C(N3CCOCC3)CCC2CC1 (stereo not drawn) returned Epigenetic reg 10µM*, Menin MLL FP FL inconclusive, LMNA splice mod inconclusive, Menin-MLL TR inh 8% and CXXC DNA block inconclusive.
Screening O=S(=O)(Nc1ccc(-c2nc3cccnc3s2)cc1)c1cccs1 returned Epigenetic reg 0%, Menin MLL FP FL 3, LMNA splice mod -2%, Menin-MLL TR inh 22µM* and CXXC DNA block 14%.
For CC(O)c1cccc2cc(C(O)CNC(C)(C)C)oc12 (stereo not drawn) the results were Menin MLL FP FL -1 and Menin-MLL TR inh 4%.
Screening COC(=O)c1cc(=O)c(O)c2c(O)c(O)ccc2c1 returned Epigenetic reg 0%, Menin MLL FP FL 0, LMNA splice mod inconclusive and Menin-MLL TR inh inconclusive.
CCn1c2ccccc2c2cc(/C=N/NC(=O)c3ccccc3)ccc21 was read as Epigenetic reg 1%, Menin MLL FP FL 3, LMNA splice mod inconclusive, Menin-MLL TR inh 25µM* and CXXC DNA block 19%.
Screening Cc1cc(O)ccc1N/C=C1\CCCC1=O returned Epigenetic reg 5%, Menin MLL FP FL 0, LMNA splice mod inconclusive, Menin-MLL TR inh inconclusive and CXXC DNA block -6%.
`COc1ccc(NC(=O)c2cn3c4c(ccc(Cl)c4c2=O)OC(C)C3)cc1OC` (stereo not drawn) gave Epigenetic reg 18µM* and LMNA splice mod -21%[46 µM].
Screening O=C1c2cccc3cc([N+](=O)[O-])cc(c23)C(=O)N1CCN1CCCC1 returned Epigenetic reg 7%, Menin MLL FP FL inconclusive, Menin-MLL TR inh -12% and CXXC DNA block inconclusive.
For O=C(O)c1ccccc1NS(=O)(=O)c1cccc2ccccc12 the results were Epigenetic reg -4%.
`COC(=O)c1oc2ccc(Br)cc2c1NC(=O)c1ccccc1` gave Epigenetic reg 1%, Menin MLL FP FL 4, LMNA splice mod -2%, Menin-MLL TR inh 28µM* and CXXC DNA block 1%.
Screening CC[n+]1c(C=C2C=C(C)OC(C)=C2)sc2ccccc21 returned Epigenetic reg 7.9µM*, Menin MLL FP FL inconclusive, Menin-MLL TR inh -22% and CXXC DNA block 28%.
`Cc1ccc(/C=C2/NC(=O)N(Cc3ccccc3F)C2=O)s1` gave Epigenetic reg 3.5µM*, Menin MLL FP FL inconclusive, Menin-MLL TR inh -17% and CXXC DNA block inconclusive.
Cc1ccc(/C=C(\C#N)C(=O)Nc2c(C)cccc2C)s1 was read as Epigenetic reg -4%, Menin MLL FP FL inconclusive, LMNA splice mod 7%, Menin-MLL TR inh -3% and CXXC DNA block 20%.
O=c1c2cccc3c(N4CCOCC4)ccc(c32)c2nc3ccccc3n12 was read as Epigenetic reg 13µM*, Menin MLL FP FL inconclusive, LMNA splice mod -11%, Menin-MLL TR inh inconclusive and CXXC DNA block inconclusive.
Screening CCCC[n+]1ccn(-c2nc3ccccc3nc2[N-]S(=O)(=O)c2ccccc2)c1 returned Epigenetic reg 0%, Menin MLL FP FL 1, LMNA splice mod -3%, Menin-MLL TR inh -8% and CXXC DNA block 2%.
For CCC(=O)NC(c1cccs1)c1ccc2cccnc2c1O (stereo not drawn) the results were Epigenetic reg 4µM*, Menin MLL FP FL 3, Menin-MLL TR inh 2% and CXXC DNA block -7%.
